From PubChem BioAssay
Values without a mark were called inactive. For some assays here: Measured potencies and affinities stand elsewhere. Activity calls are given as the source filed them. Unless noted, how the calls were made is not given here.

Key:
[1] = antimalarial activity against Dd2 strain (AID 2302;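 active means growth inhibition above 50% at the single 2 µM test dose, taken to imply half-maximal potency below 2 µM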;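 further: 0% = DMSO untreated growth and 100% = chloroquine plus artemisinin killed control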); details: P. falciparum Dd2 in RBCs, LDH growth readout, 72 h; at 2 µM; hits give high values
[2] = HepG2 cytotoxicity, primary screen, cytotoxicity control for P. falciparum antimalarial project, cell-based, ATP luminescence (AID 2303;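 active means inhibition above 50%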;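 further: 0% = DMSO wells and 100% = digitonin-killed cells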); details: HepG2 viability, 24-48 h, at 10 µM, hits give high values
[3] = biological target: L-lactate dehydrogenase (Plasmodium falciparum (isolate CDC / Honduras)) (UniProt Q27743); assay: PfLDH activity inhibition – cell lysate, 3D7 strain, counter-screen for P. falciparum growth inhibition project (AID 2304);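 further: 0% = vehicle and 100% = reference inhibitor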; details: P. falciparum 3D7 crude extract, LDH APAD/NBT absorbance; at 2 µM; hits give high values
[4] = inhibition of 3D7 malaria parasite growth – strain 3D7 (AID 2306);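 further: 0% = DMSO wells and 100% = chloroquine plus artemisinin control wells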; details: P. falciparum 3D7 erythrocytic growth, LDH absorbance, 72 h; at 2 µM; hits give high values
[5] = biological target: Calcium-dependent protein kinase 1 (Plasmodium falciparum (isolate 3D7)) (UniProt P62344); assay: PfCDPK1 kinase inhibitors, biochemical, TCAMS library (AID 1159585; cut-off not given, nearly all actives have IC50 up to about 0.98 µM;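 further: inhibitors leave more ATP so luminescence rises with inhibition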); details: recombinant PfCDPK1, Kinase-Glo ATP depletion luminescence
[6] = biological target: Plasmodium falciparum protein kinase 6 (PK6, PF3D7_1337100) (UniProt Q8IDW1); assay: PfPK6 kinase inhibitors, biochemical, TCAMS library (AID 1159586); details: recombinant PfPK6, Kinase-Glo ATP depletion luminescence
[7] = biological target: Protein kinase 7 (PK7), Plasmodium falciparum 3D7 (PF3D7_0213400) (UniProt Q7YTF7); assay: inhibition of Plasmodium PK7 catalytic activity – biochemical, TCAMS antimalarial set, Kinase-Glo luminescence (AID 1159587); details: recombinant PfPK7, Kinase-Glo ATP depletion luminescence
[8] = biological target: Calcium-dependent protein kinase 4 (Plasmodium falciparum (isolate 3D7)) (UniProt Q8IBS5); assay: PfCDPK4 kinase inhibitors, biochemical, TCAMS library (AID 1159588; cut-off not given, nearly all actives have IC50 up to about 0.91 µM); details: recombinant PfCDPK4, Kinase-Glo ATP depletion luminescence
Sequence of Calcium-dependent protein kinase 4 (Plasmodium falciparum (isolate 3D7)) (Q8IBS5 whole entry, looked up): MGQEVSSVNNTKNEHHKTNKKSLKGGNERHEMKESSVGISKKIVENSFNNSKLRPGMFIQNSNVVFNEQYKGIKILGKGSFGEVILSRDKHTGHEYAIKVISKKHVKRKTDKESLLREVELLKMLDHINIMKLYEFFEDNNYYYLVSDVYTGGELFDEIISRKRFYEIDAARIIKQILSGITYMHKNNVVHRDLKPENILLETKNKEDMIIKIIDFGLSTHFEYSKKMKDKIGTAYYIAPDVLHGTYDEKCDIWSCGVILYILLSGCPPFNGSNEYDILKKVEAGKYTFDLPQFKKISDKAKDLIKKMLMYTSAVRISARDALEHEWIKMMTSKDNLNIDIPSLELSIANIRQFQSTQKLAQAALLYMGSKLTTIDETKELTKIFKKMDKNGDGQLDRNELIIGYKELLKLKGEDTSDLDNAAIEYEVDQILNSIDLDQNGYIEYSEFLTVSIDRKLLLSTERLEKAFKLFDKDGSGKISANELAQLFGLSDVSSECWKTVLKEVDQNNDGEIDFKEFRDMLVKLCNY

Sequence of L-lactate dehydrogenase (Plasmodium falciparum (isolate CDC / Honduras)) (Q27743 whole entry, looked up): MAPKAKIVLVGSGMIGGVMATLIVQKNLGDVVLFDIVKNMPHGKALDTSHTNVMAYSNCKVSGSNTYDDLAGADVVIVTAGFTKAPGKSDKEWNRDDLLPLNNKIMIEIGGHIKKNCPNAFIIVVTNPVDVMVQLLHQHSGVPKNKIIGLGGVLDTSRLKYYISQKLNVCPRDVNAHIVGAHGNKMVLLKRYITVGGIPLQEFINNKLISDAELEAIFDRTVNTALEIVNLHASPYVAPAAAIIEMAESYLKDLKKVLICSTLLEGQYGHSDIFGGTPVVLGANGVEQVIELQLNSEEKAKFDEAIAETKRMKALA
Sequence of Protein kinase 7 (PK7), Plasmodium falciparum 3D7 (PF3D7_0213400) (Q7YTF7 1-343): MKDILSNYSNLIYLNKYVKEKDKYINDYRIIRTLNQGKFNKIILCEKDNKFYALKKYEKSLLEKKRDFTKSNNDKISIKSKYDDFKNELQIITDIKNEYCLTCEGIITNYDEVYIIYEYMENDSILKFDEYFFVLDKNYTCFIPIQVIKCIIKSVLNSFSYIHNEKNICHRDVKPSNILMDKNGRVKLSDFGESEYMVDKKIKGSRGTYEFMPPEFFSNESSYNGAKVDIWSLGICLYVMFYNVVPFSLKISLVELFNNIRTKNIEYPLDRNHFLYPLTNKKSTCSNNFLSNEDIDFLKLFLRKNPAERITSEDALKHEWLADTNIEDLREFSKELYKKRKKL
Sequence of Calcium-dependent protein kinase 1 (Plasmodium falciparum (isolate 3D7)) (P62344 whole entry, looked up): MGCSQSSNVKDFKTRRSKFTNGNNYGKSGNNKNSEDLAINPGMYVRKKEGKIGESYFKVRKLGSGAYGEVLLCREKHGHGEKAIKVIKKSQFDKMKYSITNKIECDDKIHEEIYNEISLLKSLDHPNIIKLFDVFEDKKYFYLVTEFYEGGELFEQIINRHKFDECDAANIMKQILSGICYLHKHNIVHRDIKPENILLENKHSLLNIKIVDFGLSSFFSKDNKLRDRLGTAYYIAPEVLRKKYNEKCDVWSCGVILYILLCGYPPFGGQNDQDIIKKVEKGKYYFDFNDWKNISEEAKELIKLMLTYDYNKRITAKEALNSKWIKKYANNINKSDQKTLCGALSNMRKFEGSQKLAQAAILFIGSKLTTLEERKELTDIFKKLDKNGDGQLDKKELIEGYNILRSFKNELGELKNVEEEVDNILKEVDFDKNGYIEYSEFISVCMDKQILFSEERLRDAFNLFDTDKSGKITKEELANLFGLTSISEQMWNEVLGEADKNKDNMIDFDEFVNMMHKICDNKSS
Sequence of Plasmodium falciparum protein kinase 6 (PK6, PF3D7_1337100) (Q8IDW1 1-305): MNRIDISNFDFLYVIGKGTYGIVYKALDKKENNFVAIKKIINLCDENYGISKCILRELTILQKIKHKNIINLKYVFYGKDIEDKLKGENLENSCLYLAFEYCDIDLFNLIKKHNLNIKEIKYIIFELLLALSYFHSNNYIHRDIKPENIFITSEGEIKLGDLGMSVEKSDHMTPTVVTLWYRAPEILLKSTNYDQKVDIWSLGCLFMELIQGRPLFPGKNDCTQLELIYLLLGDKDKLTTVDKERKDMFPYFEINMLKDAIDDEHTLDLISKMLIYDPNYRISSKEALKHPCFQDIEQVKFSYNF

Q: What does the source list for `N#Cc1ccc(NC(=NC2CCCc3ccccc32)Nc2ccc(-c3ccccc3)cc2)c(O)c1` (configuration not stated)?
A: growth inhibition [1]: 98% (active); inhibition [2]: 0%; inhibition [3]: 3%; growth inhibition [4]: 99% (active); outcome [5]: inactive; outcome [6]: inactive; outcome [7]: inactive; outcome [8]: inactive

Q: What does the source list for `CCOC(=O)NC1=NC(C)(C)N(OCc2cccc3c2ccc2ccccc23)C(NC(=O)OCC)=N1`?
A: growth inhibition [1]: 3%; inhibition [2]: 3%; inhibition [3]: 4%; growth inhibition [4]: 98% (active); outcome [5]: inactive; outcome [6]: inactive; outcome [7]: inactive; outcome [8]: inactive

Q: Which growth inhibition [1] does the source give for `COc1ccc(Cl)cc1-c1nc(C(=O)NCCN2CCCCC2)c(C(C)C)s1` here?
A: 37%

Q: What about the inhibition [2] of the same molecule?
A: 14%

Q: And the inhibition [3]?
A: -3%

Q: What about the growth inhibition [4] of the same molecule?
A: 100% (active)

Q: What about the outcome [5] of the same molecule?
A: inactive

Q: And the outcome [6]?
A: inactive

Q: And the outcome [7]?
A: inactive

Q: What about the outcome [8] of the same molecule?
A: inactive

Q: For `Cc1ccc2nc(C)cc(NN=Cc3ccc([N+](=O)[O-])o3)c2c1`, which growth inhibition [1] is on record?
A: 99% (active)

Q: And the inhibition [2]?
A: 15%

Q: What about the inhibition [3] of the same molecule?
A: -4%

Q: What about the growth inhibition [4] of the same molecule?
A: 101% (active)

Q: And the outcome [5]?
A: inactive

Q: What about the outcome [6] of the same molecule?
A: inactive

Q: And the outcome [7]?
A: inactive

Q: And the outcome [8]?
A: inactive
